Laboratory results taken from PubChem BioAssay (EPA / NIEHS).
Results filed as inconclusive are left out. The source made the active and inactive calls. How the source made its calls, unless noted: active means hit-call score of the fitted dose curve at least 0.9, where 1 is the maximum; inactive means score below 0.9.

What was measured:
[1] = ATG_PXRE_CIS: Attagene CIS-FACTORIAL HepG2 Assay for human Pregnane X Receptor Element (PXRE) (AID 2282957); details: HepG2 Attagene CIS-FACTORIAL PXRE reporter, mRNA; actives raise or lower the signal
In short: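 HepG2 cells transiently transfected with cis-element-driven multiplexed reporter units; after 24 h chemical exposure, reporter mRNA measured by RT-PCR, 6-FAM labelling, HpaI digestion and capillary electrophoresis. Bidirectional fitting relative to DMSO.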

[2] = ATG_PPRE_CIS: Attagene CIS-FACTORIAL HepG2 Assay for human Peroxisome Proliferator-activated Response Element (PPRE) (AID 2282958); details: HepG2 PPRE cis-element reporter, Attagene transcription factor profiling; actives raise or lower the signal
In short: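 PPRE activity in HepG2: transient cis-reporter transfection, 24 h compound incubation, reporter mRNA by RT-PCR and CE fluorescence; gain/loss fitted against DMSO.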

[3] = ATG_RORE_CIS: Attagene CIS-FACTORIAL HepG2 Assay for human RAR-related Orphan Receptor Element (RORE) (AID 2282959); details: HepG2 Attagene cis-factorial RORE reporter, mRNA; actives raise or lower the signal
In short: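 A 24-hour exposure of transfected HepG2 hepatoma cells precedes RNA isolation and reporter RT-PCR. Labeled products are digested with HpaI and resolved by capillary electrophoresis, with gain or loss of signal scored relative to DMSO.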

[4] = ATG_Sox_CIS: Attagene CIS-FACTORIAL HepG2 Assay for human SRY-box transcription factor (SOX) (AID 2282960); details: HepG2 Attagene cis-factorial SOX reporter, mRNA; actives raise or lower the signal
In short: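 HepG2, cis reporter units, 24 h exposure. Reporter mRNA: RT-PCR → FAM labelling → HpaI → CE fluorescence. Bidirectional fit vs DMSO.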

[5] = biological target: Transcription factor Sp1 (Homo sapiens) (UniProt P08047); experiment: ATG_Sp1_CIS: Attagene CIS-FACTORIAL HepG2 Assay for human Specificity Protein 1 (Sp1) (AID 2282961); details: HepG2 Sp1 cis-reporter transcription, actives raise or lower the signal
In short: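 Liver-derived HepG2 cells, cis-element reporter library, 24 h treatment; RNA isolated, cDNA amplified with reporter-specific primers, FAM-labeled fragments sized on capillary analyzer. DMSO baseline, bidirectional curve fit.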

[6] = ATG_SREBP_CIS: Attagene CIS-FACTORIAL HepG2 Assay for human Sterol Regulatory Element Binding (SREBP) (AID 2282962); details: HepG2 Attagene cis-factorial SREBP reporter, mRNA; actives raise or lower the signal
In short: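 mRNA induction of transfected cis-promoter reporters in HepG2 cells, 24 h post-dose. Detection: RT-PCR with 6-FAM-labelled products, HpaI digest, capillary electrophoresis. DMSO served as negative control and baseline.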

[7] = biological target: Signal transducer and activator of transcription 3 (Homo sapiens) (UniProt P40763); experiment: ATG_STAT3_CIS: Attagene CIS-FACTORIAL HepG2 Assay for human Signal Transducer and Activator of Transcription 3 (STAT3) (AID 2282963); details: HepG2, Attagene cis-factorial STAT3 reporter transcription; actives raise or lower the signal
In short: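 Values derive from bidirectional fits relative to DMSO of reporter mRNA levels, measured by RT-PCR with capillary electrophoresis, in HepG2 cells carrying transiently transfected cis-regulated reporter units and exposed 24 h.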

[8] = ATG_TA_CIS: Attagene CIS-FACTORIAL HepG2 Assay for human TA Basal Promoter (AID 2282964); details: HepG2 Attagene CIS-factorial TA basal promoter reporter; actives raise or lower the signal
In short: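 HepG2 cells transiently transfected with multiple reporter units under cis promoter elements, reporting endogenous transcription factor activity; this endpoint tracks the TA basal promoter as background control. Reporter mRNA after 24 h dosing measured by RT-PCR/capillary electrophoresis; bidirectional fits versus DMSO.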

[9] = ATG_TCF_b_cat_CIS: Attagene CIS-FACTORIAL HepG2 Assay for human T-Cell-Factor with beta-catenin (TCF/b-cat) (AID 2282965); details: HepG2 TCF/beta-catenin cis-reporter transcription, actives raise or lower the signal
In short: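 Cells of the HepG2 line carry transiently transfected reporter units whose promoters respond to endogenous factors. Twenty-four hours post-dosing, reporter mRNA induction is measured by fluorescent RT-PCR and capillary electrophoresis, with DMSO as baseline.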

[10] = ATG_TAL_CIS: Attagene CIS-FACTORIAL HepG2 Assay for human TAL Basal Promoter (AID 2282966); details: HepG2 Attagene cis-factorial TAL promoter reporter; actives raise or lower the signal;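 further: background control endpoint measuring basal TAL promoter reporter mRNA not a specific factor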
In short: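 HepG2 cells transiently transfected with multiplexed cis-promoter reporter units, dosed 24 h. Reporter mRNA quantified by RT-PCR, 6-FAM labelling, HpaI digestion and capillary electrophoresis; TAL basal promoter serves as background control, fitted bidirectionally versus DMSO.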

[11] = ATG_VDRE_CIS: Attagene CIS-FACTORIAL HepG2 Assay for human Vitamin D Receptor Element (VDRE) (AID 2282968); details: HepG2 VDRE cis-reporter transcription, actives raise or lower the signal
In short: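 Cell-based multiplexed reporter format in human liver HepG2 cells, 24 h post-dose. Fluorescence from capillary electrophoresis of reporter cDNA gives the signal, with DMSO as negative control and baseline.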

[12] = biological target: Nuclear receptor subfamily 1 group I member 3 (Homo sapiens) (UniProt Q14994); experiment: ATG_CAR_TRANS: Attagene TRANS-FACTORIAL HepG2 Assay for human Constitutive Androstane Receptor (CAR) (AID 2282969; active means hit-call score of the fitted dose curve at least 0.9, where 1 is the maximum;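 further: activators raise reporter mRNA above DMSO so AC50 marks induction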); details: HepG2 Attagene TRANS-FACTORIAL CAR reporter
In short: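 HepG2 cells transiently transfected with GAL4-UAS reporter units; TRANS format reads activity of exogenous chimeric NR-Gal4 protein. After 24 h dosing, reporter mRNA quantified by RT-PCR, 6-FAM labelling and capillary electrophoresis; gain of signal fitted against DMSO.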

[13] = biological target: X-box-binding protein 1 (Homo sapiens) (UniProt P17861); experiment: ATG_Xbp1_CIS: Attagene CIS-FACTORIAL HepG2 Assay for human X-box Binding Protein 1 (XBP1) (AID 2282972); details: HepG2 XBP1 cis-element reporter, Attagene multiplex; actives raise or lower the signal
In short: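 Fluorescence-labelled cDNA fragments from reporter transcripts, separated by capillary electrophoresis, give the signal. Source: HepG2 cells transfected with promoter-driven reporter units, harvested 24 h post-dose. DMSO served as reference for bidirectional curve fitting.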

[14] = biological target: Estrogen-related receptor gamma (Homo sapiens) (UniProt P62508); experiment: ATG_ERRg_TRANS: Attagene TRANS-FACTORIAL HepG2 Assay for human Estrogen-Related Receptor gamma (ERRg) (AID 2282977; active means hit-call score of the fitted dose curve at least 0.9, where 1 is the maximum;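 further: hits increase reporter signal over DMSO so potencies reflect activators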); details: HepG2 Attagene TRANS reporter, ERRg transactivation
In short: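 Transient HepG2 transfectants, 24 h compound exposure, GAL4-UAS reporter mRNA by RT-PCR/6-FAM labelling/capillary electrophoresis; positive direction vs DMSO.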

[15] = ATG_TGFb_CIS: Attagene CIS-FACTORIAL HepG2 Assay for human Transforming Growth Factor (TGF) (AID 2282967); details: HepG2 Attagene CIS TGFb reporter, mRNA transcription; actives raise or lower the signal
In short: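 HepG2 cells transiently transfected with cis-promoter-driven multiple reporter units measure endogenous TF activity; reporter mRNA quantified at 24 h by RT-PCR, FAM labeling, HpaI digestion and capillary electrophoresis. Bidirectional fit vs DMSO.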

[16] = biological target: Estrogen receptor (Homo sapiens) (UniProt P03372); experiment: ATG_ERa_TRANS: Attagene TRANS-FACTORIAL HepG2 Assay for human Estrogen Receptor alpha (ERa) (AID 2282970; active means hit-call score of the fitted dose curve at least 0.9, where 1 is the maximum); details: HepG2 Attagene TRANS ERa GAL4 reporter, mRNA
In short: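 HepG2 cells transiently transfected with multiplexed GAL4-UAS reporter units read out chimeric NR-Gal4 activity. After 24 h compound exposure, reporter mRNA was quantified by RT-PCR, 6-FAM labeling, HpaI digestion and capillary electrophoresis, relative to DMSO.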

[17] = ATG_M_19_TRANS: Attagene TRANS-FACTORIAL HepG2 Assay for M19 Transcription Factor (Internal Marker) (AID 2282974; active means hit-call score of the fitted dose curve at least 0.9, where 1 is the maximum); details: HepG2 Attagene TRANS-FACTORIAL M19 internal marker reporter
In short: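 Transfected HepG2 (GAL4-UAS MRTUs), 24 h compound, TriZol RNA, DNase-treated RT, reporter PCR, FAM label, HpaI digest, CE fluorescence; gain vs DMSO.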

[18] = ATG_GAL4_TRANS: Attagene TRANS-FACTORIAL HepG2 Assay for GAL4 (Internal Marker) (AID 2282976; active means hit-call score of the fitted dose curve at least 0.9, where 1 is the maximum); details: HepG2 Attagene TRANS GAL4 internal marker reporter
In short: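 Background-control readout: GAL4-UAS reporter transcript in transiently transfected HepG2 cells after 24 h compound exposure. Measured by RT-PCR, 6-FAM primer extension, HpaI digest and capillary electrophoresis; gain-of-signal fit versus DMSO.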

[19] = biological target: Glucocorticoid receptor (Homo sapiens) (UniProt P04150); experiment: ATG_GR_TRANS: Attagene TRANS-FACTORIAL HepG2 Assay for human Glucocorticoid Receptor (GR) (AID 2282978; active means hit-call score of the fitted dose curve at least 0.9, where 1 is the maximum;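 further: activators score as hits since higher reporter transcript over DMSO is fitted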); details: HepG2 Attagene TRANS GR reporter, mRNA transcription
In short: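 After 24 h incubation with test chemical, transfected HepG2 cells were lysed for RNA; reporter cDNA was amplified, FAM-labelled, HpaI-digested and sized on a capillary analyser. Signal gain relative to DMSO was scored.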

Measured: AC50

Sequence of X-box-binding protein 1 (Homo sapiens) (P17861 whole entry, looked up, the tested form may be a part): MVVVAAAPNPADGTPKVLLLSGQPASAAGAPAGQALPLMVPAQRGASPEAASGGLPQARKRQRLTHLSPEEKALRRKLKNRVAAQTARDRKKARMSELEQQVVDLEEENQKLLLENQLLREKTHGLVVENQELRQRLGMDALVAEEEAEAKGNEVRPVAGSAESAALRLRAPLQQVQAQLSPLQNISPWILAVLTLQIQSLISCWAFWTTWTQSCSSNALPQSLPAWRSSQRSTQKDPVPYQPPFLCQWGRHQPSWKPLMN
Sequence of Transcription factor Sp1 (Homo sapiens) (P08047 whole entry, looked up, the tested form may be a part): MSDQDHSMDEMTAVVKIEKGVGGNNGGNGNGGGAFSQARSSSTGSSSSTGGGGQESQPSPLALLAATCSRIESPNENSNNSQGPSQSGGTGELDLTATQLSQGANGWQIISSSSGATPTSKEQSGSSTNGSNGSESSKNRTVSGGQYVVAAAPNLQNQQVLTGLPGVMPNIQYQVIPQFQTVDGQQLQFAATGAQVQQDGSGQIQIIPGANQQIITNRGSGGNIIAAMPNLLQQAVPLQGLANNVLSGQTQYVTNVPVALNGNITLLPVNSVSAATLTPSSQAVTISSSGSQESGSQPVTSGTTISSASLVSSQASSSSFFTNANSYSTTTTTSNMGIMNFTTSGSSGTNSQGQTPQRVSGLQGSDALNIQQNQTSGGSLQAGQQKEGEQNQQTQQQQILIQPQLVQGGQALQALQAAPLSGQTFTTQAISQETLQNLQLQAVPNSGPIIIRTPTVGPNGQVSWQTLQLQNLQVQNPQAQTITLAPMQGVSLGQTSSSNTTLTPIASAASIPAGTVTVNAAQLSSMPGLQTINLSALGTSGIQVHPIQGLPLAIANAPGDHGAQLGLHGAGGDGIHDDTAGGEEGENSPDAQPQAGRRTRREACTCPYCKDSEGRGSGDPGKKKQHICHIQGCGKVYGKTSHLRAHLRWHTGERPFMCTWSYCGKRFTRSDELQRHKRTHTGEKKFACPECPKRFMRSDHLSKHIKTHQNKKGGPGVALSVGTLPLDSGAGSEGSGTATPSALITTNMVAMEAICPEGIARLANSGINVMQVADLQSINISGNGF
Sequence of Estrogen receptor (Homo sapiens) (P03372 whole entry, looked up, the tested form may be a part): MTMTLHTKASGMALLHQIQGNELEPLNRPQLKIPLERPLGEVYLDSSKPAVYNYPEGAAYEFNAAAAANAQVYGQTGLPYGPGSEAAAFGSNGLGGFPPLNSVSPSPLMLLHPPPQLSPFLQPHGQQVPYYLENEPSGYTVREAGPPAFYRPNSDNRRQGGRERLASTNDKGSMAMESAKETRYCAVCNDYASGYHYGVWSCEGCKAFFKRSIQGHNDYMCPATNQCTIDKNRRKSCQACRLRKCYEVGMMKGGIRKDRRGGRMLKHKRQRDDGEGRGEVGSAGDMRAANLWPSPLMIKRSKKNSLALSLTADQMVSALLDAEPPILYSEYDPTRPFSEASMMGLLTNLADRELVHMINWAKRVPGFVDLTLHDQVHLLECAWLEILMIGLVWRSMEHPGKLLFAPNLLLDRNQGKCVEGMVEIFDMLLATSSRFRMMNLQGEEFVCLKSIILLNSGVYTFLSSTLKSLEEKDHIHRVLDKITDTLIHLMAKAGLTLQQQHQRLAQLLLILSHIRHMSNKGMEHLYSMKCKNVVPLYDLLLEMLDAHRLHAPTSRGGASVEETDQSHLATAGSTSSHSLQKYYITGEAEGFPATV
Sequence of Signal transducer and activator of transcription 3 (Homo sapiens) (P40763 whole entry, looked up): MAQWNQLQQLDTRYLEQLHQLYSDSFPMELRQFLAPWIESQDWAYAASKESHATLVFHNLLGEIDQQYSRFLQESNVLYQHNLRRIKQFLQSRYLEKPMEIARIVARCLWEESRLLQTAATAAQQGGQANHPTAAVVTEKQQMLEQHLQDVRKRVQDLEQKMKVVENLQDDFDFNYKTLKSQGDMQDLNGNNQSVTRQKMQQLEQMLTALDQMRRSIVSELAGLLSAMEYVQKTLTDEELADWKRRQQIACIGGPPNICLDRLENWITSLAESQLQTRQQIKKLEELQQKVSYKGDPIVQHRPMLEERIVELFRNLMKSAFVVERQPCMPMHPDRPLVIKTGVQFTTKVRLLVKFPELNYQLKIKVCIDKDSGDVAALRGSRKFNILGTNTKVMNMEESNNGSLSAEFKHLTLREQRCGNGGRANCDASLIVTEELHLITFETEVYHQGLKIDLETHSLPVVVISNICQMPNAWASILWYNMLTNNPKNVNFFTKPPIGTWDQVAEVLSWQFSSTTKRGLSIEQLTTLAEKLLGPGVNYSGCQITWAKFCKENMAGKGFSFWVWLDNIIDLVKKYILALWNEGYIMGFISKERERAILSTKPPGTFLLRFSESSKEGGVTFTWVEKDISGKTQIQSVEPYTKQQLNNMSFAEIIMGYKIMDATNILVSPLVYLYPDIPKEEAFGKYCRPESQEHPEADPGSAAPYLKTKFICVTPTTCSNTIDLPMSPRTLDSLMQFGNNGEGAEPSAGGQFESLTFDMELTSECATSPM
Sequence of Nuclear receptor subfamily 1 group I member 3 (Homo sapiens) (Q14994 whole entry, looked up, the tested form may be a part): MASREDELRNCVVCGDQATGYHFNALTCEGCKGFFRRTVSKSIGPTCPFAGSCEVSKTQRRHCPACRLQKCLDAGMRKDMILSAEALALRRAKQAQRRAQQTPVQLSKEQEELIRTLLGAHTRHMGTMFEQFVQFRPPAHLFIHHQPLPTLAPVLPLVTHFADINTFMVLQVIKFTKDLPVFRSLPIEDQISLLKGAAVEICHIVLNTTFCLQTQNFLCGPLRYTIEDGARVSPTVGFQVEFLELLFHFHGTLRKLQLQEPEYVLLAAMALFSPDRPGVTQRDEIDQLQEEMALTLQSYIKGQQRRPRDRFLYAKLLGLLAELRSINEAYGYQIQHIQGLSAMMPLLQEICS
Sequence of Estrogen-related receptor gamma (Homo sapiens) (P62508 whole entry, looked up, the tested form may be a part): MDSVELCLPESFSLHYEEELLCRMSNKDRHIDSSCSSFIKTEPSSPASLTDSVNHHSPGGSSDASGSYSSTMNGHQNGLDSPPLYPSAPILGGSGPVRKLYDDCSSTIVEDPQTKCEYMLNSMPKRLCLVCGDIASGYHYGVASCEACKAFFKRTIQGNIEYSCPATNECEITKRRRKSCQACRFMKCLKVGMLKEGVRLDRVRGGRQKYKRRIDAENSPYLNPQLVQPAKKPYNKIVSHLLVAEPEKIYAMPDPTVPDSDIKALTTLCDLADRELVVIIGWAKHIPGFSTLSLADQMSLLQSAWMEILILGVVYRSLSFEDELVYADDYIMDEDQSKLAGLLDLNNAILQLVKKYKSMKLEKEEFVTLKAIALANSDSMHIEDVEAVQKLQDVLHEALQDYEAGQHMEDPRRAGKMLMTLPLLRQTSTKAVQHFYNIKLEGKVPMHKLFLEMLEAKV
Sequence of Glucocorticoid receptor (Homo sapiens) (P04150 whole entry, looked up): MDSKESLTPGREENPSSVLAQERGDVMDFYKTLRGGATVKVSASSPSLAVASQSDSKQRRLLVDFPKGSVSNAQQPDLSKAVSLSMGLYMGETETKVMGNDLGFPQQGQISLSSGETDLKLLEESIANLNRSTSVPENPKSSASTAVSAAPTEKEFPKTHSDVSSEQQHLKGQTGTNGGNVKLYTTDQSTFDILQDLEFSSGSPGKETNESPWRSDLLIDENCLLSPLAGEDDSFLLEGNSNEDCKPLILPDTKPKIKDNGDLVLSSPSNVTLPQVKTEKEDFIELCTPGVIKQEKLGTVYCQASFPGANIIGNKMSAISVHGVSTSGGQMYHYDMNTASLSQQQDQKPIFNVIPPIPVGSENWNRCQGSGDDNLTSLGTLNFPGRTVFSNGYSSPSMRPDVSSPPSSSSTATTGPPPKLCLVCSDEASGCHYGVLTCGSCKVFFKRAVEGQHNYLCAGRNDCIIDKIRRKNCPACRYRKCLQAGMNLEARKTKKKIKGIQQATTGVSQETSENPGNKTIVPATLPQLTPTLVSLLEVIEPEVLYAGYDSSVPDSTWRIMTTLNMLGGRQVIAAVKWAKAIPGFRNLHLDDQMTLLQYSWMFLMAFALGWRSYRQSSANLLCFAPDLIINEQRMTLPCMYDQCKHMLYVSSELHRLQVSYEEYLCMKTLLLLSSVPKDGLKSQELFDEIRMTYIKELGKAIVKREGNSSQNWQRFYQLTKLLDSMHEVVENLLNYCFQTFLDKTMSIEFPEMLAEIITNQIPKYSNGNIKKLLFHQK

CCCCCCCCCCCCc1ccccc1
not listed: [15] | [16] | [17] | [18] | [19]
inactive: all other assays above

CC(C)=CCCC(C)=CC=O
active: [1] 4.7 µM | [4] 167 µM | [9] 157 µM | [11] 22.2 µM
not listed: [12] | [14] | [17] | [18] | [19]
inactive: all other assays above

CCCC(=O)OCC
not listed: [14] | [15] | [16] | [18] | [19]
inactive: all other assays above

COc1ccc2sc(C(=O)Nc3nnn[nH]3)c(OC(C)C)c2c1
active: [2] 12.3 µM | [3] 149 µM | [6] 39.7 µM | [8] 70.7 µM | [10] 130 µM | [11] 157 µM | [16] 59.3 µM | [13] 156 µM
inactive: [1] | [4] | [5] | [7] | [9] | [15] | [18] | [14]

CCOC(=O)COc1ccc2c(c1)CC(NCC(O)c1cccc(Cl)c1)CC2 (stereo unspecified)
active: [9] 33 µM | [16] 47.1 µM
not listed: [18] | [19]
inactive: all other assays above

CCc1cc(SCc2sc(-c3ccc(C(F)(F)F)cc3)nc2CN2CCN(c3ccc(OC)cc3)CC2)ccc1OCC(=O)O
inactive: [1] | [4] | [5] | [7] | [10] | [12] | [14]
active: [2] 0.0329 µM | [3] 11 µM | [6] 0.225 µM | [8] 14.8 µM | [9] 7.72 µM | [11] 16.5 µM | [13] 8.03 µM

CC1=CC(=O)CC(C)(C)C1
active: [1] 50 µM
not listed: [12] | [14] | [16] | [18] | [19]
inactive: all other assays above

CC(C)CCCCCCCOC(=O)CCCCC(=O)OCCCCCCCC(C)C
active: [1] 100 µM
not listed: [14] | [16]
inactive: all other assays above

O=C(O)c1cc(N=Nc2ccc(S(=O)(=O)Nc3ccccn3)cc2)ccc1O
not listed: [12] | [14] | [15] | [16]
inactive: all other assays above

O=C(O)c1cccc(Oc2ccccc2)c1
active: [2] 48.3 µM
not listed: [12] | [14] | [15] | [17] | [19]
inactive: all other assays above

C1N2CN3CN1CN(C2)C3
not listed: [12] | [14] | [16] | [19]
inactive: all other assays above

Cc1ccc(O)cc1
not listed: [14] | [16] | [17] | [18] | [19]
inactive: all other assays above

Nc1nc2ncc(CNc3ccc(C(=O)N[C@@H](CCC(=O)O)C(=O)O)cc3)nc2c(=O)[nH]1
not listed: [1] | [14] | [16] | [19]
inactive: all other assays above

O=C(O)CC(O)C(=O)O (stereo unspecified)
not listed: [2] | [14] | [16] | [17] | [18] | [19]
inactive: all other assays above

C[C@](N)(Cc1ccc(O)c(O)c1)C(=O)O
not listed: [2] | [3] | [14] | [16] | [17] | [18] | [19]
inactive: all other assays above

C=CCCCCCCCCC(=O)O
not listed: [2] | [12] | [14] | [15] | [18] | [19]
inactive: all other assays above
